From PubChem BioAssay (NCI) come the findings set out here.

Common to all, as to experiment: NCI-60 one-dose screen, 48 h (100 = growth as untreated, 0 = no growth, -100 = all killed)
What all share (details): 10 µM unless noted

The subject of test [1] is NCI-H23 lung.
In test [2] the test system is NCI-H226 lung.
Test [3] has as its system NCI-H322M lung.
Test [4] has as its system HOP-62 NSCLC.
Test [5] relates to NCI-H460 lung.
Test [6] relates to HOP-92 NSCLC.
Test [7] concerns NCI-H522 lung.
The subject of test [8] is A549/ATCC NSCLC.
Test [9] relates to 786-0 renal.
Test [10] concerns COLO 205 colon.

Structures are written as SMILES. This is part of a sample that, as a whole, favours compounds with a hit. Of some 83,000 tested, about 20% had one in any assay.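 The test compound was applied at a single concentration to cells in 96-well plates for 48 hours, and percent growth was recorded.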 Unmarked numbers belong to inactive results. Active and inactive are the calls of the source. How the source made its calls: active means growth percent below 10; inactive means the rest.

Take `Cc1ccccc1COc1ccc(-c2onc(C)c2-c2ccc(Cl)cc2)cc1`: the growth is 73.8% in test [1]; 57.2% in test [2]; 97.6% in test [3]; 51.6% in [4]; 54.7% in [5]; 72.6% in [6]. The growth in [7] is 25.5%; in test [8], 49.3%; in test [9], 75.5%; in [10] it was 71%.
For the compound `C=CC(=O)Nc1cccc(-c2nc(SC)nc(NCCc3ccc(OC)c(OC)c3)c2C#N)c1`, the growth is 47.6% in test [1]; 40.8% in test [2]; 90.9% in [3]; 75.1% in [4]; 74.6% in test [5]; 62.2% in [6]. The growth is 39.2% in test [7], 46.9% in test [8], 68.2% in [9] and 77.8% in test [10].
Consider `c1ccc2[nH]c(-c3ccc(Nc4nc(N5CCCC5)nc5[nH]ncc45)cc3)nc2c1`, for which the growth in [1] was -11.3% (active); in test [2], 98.9%; in test [3], 6.53% (active); in test [4], -36.6% (active); in test [5] it was -44.3% (active); in test [6], -56.4% (active). Besides, the growth is -54.7% (active) in test [7], -42.4% (active) in test [8], -92.4% (active) in test [9] and -75.9% (active) in [10].
Turning to `COc1ccc(C(=O)c2sc3nc4c(c(-c5cccnc5)c3c2N)CCCC4)cc1OC`, the growth in [1] was 97.7%; in test [2] it was 86.3%; in test [3], 99.5%; in test [4], 80.7%; in [5], 77.4%; in [6] it was -11.7% (active). The growth in test [7] was 83%; in test [8] it was 82.2%; in test [9], 87.5%; in test [10], 94.6%.
In the case of `Nc1nc2ncc(CCNc3ccc(C(=O)O)cc3)nc2c(=O)[nH]1`, the growth was 108% in test [1]; 100% in test [2]; 125% in test [3]; 113% in test [4]; 114% in test [5]; 97.8% in test [6]. Besides, the growth was 100% in test [7], 105% in test [8], 104% in test [9] and 105% in test [10].
For the compound `OCCNc1nccc(N2CCN(c3ccnc4cc(Cl)ccc34)CC2)n1`, the growth in test [1] is 80.5%; in [2] it was 92.2%; in [3] it was 84.2%; in [4] it was 56.3%; in test [5] it was 96.8%; in [6], 88.7%. The growth in test [7] was 65.2%; in test [8], 80.6%; in test [9] it was 92.8%; in [10], 65.6%.
In the case of `Cn1cc(C(=O)c2nc(-c3c[nH]c4ccc(Br)cc34)no2)c2cc(F)ccc21`, the growth in [1] is 84.9%; in test [2] it was 81.5%; in [3], 95.7%; in test [4], 103%; in test [5], 97%; in [6] it was 85.4%. Moreover, the growth in test [7] was 90.5%; in test [8] it was 104%; in [9], 103%; in test [10], 98.3%.
For `CN(C)CCCNc1c2ccccc2nc2ccccc12`, the growth is 93.3% in [1]; 81.1% in test [2]; 110% in test [3]; 88.1% in [4]; 97.7% in test [5]; 180% in [6]. The growth in test [7] is 93.7%; in test [8], 96.2%; in test [9], 88.6%; in test [10] it was 100%.
Turning to `COc1ccc(CN2c3ccccc3Sc3ccccc32)c(C(F)(F)F)c1`, the growth is 43.9% in [1]; 57.7% in test [2]; 49.1% in test [3]; 41% in test [4]; 9.92% (active) in test [5]; 39.4% in [6]. For the same compound, the growth in test [7] was -46.3% (active); in test [8], 33.2%; in test [9], 41.9%; in test [10], -29.1% (active).
For the compound `CCCN1CCN(c2ccc3nc(-c4ccc5nc(-c6ccc(OCC)cc6)[nH]c5c4)[nH]c3c2)CC1`, the growth in test [1] was 19.5%; in test [2], 65.1%; in test [3], 60.6%; in test [4] it was 55.7%; in test [5] it was -76.8% (active); in [6], 39.3%. The growth in test [7] is -3.11% (active); in test [8], -71.4% (active); in test [9] it was 16.3%; in [10], -32% (active).
In the case of `O=C1c2cccc3cccc(c23)C(=O)N1CCCCN1CCN(CCCCOc2ccc(-c3nc4ccc(N5CCOCC5)cc4[nH]3)cc2)CC1`, the growth in [1] was 79.2%; in [2], 90.9%; in [3], 94.8%; in [4], 98.3%; in test [5], 75%; in [6], -29.5% (active). In addition, the growth is 70.4% in test [7], 39.6% in test [8], 80.6% in [9] and 93.9% in [10].
Turning to `COc1ccc(-c2nc3ccc(-c4nc5ccc(N6CCN(C)CC6)cc5[nH]4)cc3[nH]2)cc1OC`, the growth was 62.7% in test [1]; 54.6% in [2]; 96.5% in test [3]; 76.9% in [4]; 103% in test [5]; 89.8% in test [6]. The growth was 13.7% in test [7], 96.1% in test [8], 79.1% in test [9] and 25.5% in [10].
With `CN1CCN=C1c1ccc(NC(=O)c2ccc(C(=O)Nc3ccc(C4=NCCN4C)cc3)cc2)cc1`, the growth in [1] is 90.2%; in test [2] it was 98.6%; in [3], 92.2%; in test [4], 97.8%; in test [5], 91%; in [6], 82.5%. The growth in [7] is 87%; in test [8] it was 101%; in test [9], 101%; in test [10], 99.6%.
On to `CCNc1ncnc2c1cnn2C1CCCO1` (stereo not given), for which the growth was 118% in test [1]; 94.2% in test [2]; 109% in test [3]; 99.4% in test [4]; 105% in test [5]; 60.9% in test [6]. Moreover, the growth is 111% in test [7], 95.4% in [8], 109% in [9] and 105% in test [10].
With `CCOc1cc2ncc(C#N)c(Nc3ccc(OCc4cccc(F)c4)c(Cl)c3)c2cc1NC(=O)CC1CCSS1` (stereo not given), the growth in [1] is 47.4%; in test [2], 56.1%; in [3], 6.49% (active); in [4], 14.9%; in [5], -56.6% (active); in [6], 66.7%. For the same compound, the growth in test [7] is 58.2%; in test [8] it was -69.7% (active); in test [9] it was 88.5%; in test [10], 32.2%.
`Cc1c(/C=C/[N+](=O)[O-])ccc2c1[nH]c1ccccc12`: the growth in [1] was 93.3%; in [2], 54.3%; in [3], 134%; in test [4] it was 106%; in test [5] it was 95.4%; in test [6], 90.6%. The growth in test [7] is 94.8%; in [8], 87.8%; in test [9] it was 73.2%; in test [10], 82.2%.
As to `O=S(=O)(Nc1ccc(I)cc1F)c1ccc(-c2cnc(C3CC3)o2)cc1`, the growth in [1] was 71.2%; in [2], 80.2%; in [3], 86.2%; in test [4], 52.4%; in test [5], 38.4%; in [6], 62.1%. For the same compound, the growth was 31.2% in test [7], 50.6% in test [8], 69.1% in [9] and 68.4% in [10].
As to `Cn1ncc2c(=O)nc3c(-c4ccccc4)n[nH]n3c21`, the growth was 101% in test [1]; 91.9% in test [2]; 80.9% in test [3]; 95.5% in test [4]; 103% in [5]; 116% in [6]. The growth in test [7] was 73.2%; in test [8], 101%; in [9], 99.9%; in test [10], 119%.
On to `CN1CCN(c2nc(NCCCCNc3ccnc4cc(Cl)ccc34)c3ccccc3n2)CC1`, for which the growth in test [1] was 82.8%; in test [2] it was 98.7%; in [3], 84.9%; in [4], 76.5%; in test [5], 68.1%; in [6], 54.8%. Moreover, the growth in test [7] was 39.8%; in [8], 49.3%; in test [9] it was 74.9%; in test [10], -2.21% (active).
Turning to `COC[C@H](C)n1c(C2CCOCC2)nc2cnc3cc(-c4c(C)noc4C)c(OC)cc3c21`, the growth in test [1] was 70.4%; in test [2], 67%; in test [3], 50.4%; in [4] it was 39.8%; in [5], 65.2%; in [6], 37.1%. Further, the growth is 34.4% in test [7], 45.6% in [8], 51.6% in [9] and 28.9% in test [10].
As for `O=C(CN(C(=O)Cn1c(=O)n2nnnc2c2ccccc21)c1ccccc1C(F)(F)F)Nc1ccc(C(F)(F)F)cc1`, the growth was 103% in test [1]; 104% in [2]; 107% in [3]; 107% in test [4]; 105% in [5]; 92.8% in test [6]. Further, the growth is 98% in [7], 104% in test [8], 103% in [9] and 112% in test [10].
As to `O=C(/C=C/C=C/c1ccc2c(c1)OCO2)N/N=C\c1ccc(O)cc1O`, the growth in test [1] was 30%; in test [2], 37.6%; in [3], 17.8%; in test [4], 27.1%; in test [5] it was 14%; in test [6], 53.4%. Besides, the growth was 21.1% in test [7], 36.1% in test [8], 29% in [9] and 14% in [10].
For `COc1ccc(C2CC(c3ccc(Cl)cc3)=NN2/C=C2\SC(=S)N(NC(=O)Cc3ccccc3Nc3c(Cl)cccc3Cl)C2=O)cc1` (stereo not given), the growth in test [1] is 80.1%; in test [2], 68.8%; in [3] it was 85%; in test [4], 79.1%; in [5], 81.8%; in test [6], -2.84% (active). For the same compound, the growth in test [7] is 65.7%; in test [8], 57.8%; in test [9], -55.2% (active); in test [10], 30%.
Turning to `C=CC(=O)Nc1cccc(-c2nc(SC)nc(Nc3cccc(OC)c3)c2C#N)c1`, the growth in test [1] was 81%; in test [2], 70.9%; in test [3] it was 94.5%; in [4], 85.5%; in [5], 86%; in [6], 29.5%. The growth in test [7] is 58.7%; in [8], 57.3%; in test [9], 62.7%; in test [10], 93.3%.
Take `O=C(CN1C(=O)/C(=C/c2ccc(Cl)cc2)SC1=S)NCCCN1CCOCC1`: the growth was 97% in [1]; 95.2% in [2]; 104% in test [3]; 111% in test [4]; 101% in [5]; 85.7% in [6]. Moreover, the growth in test [7] was 96.9%; in test [8] it was 104%; in test [9], 111%; in test [10] it was 116%.
Turning to `COc1ccc(S(=O)(=O)N2CCCCCC2)cc1NC(=O)c1[nH]c(C)c2c1CCCCC2=O`, the growth in test [1] is 30.4%; in test [2], 45.5%; in [3] it was 35.8%; in [4] it was 26.8%; in [5], 42.2%; in [6] it was 31.5%. For the same compound, the growth is 27.3% in [7], 29.6% in [8], 34.9% in test [9] and 26.8% in [10].
